PubChem BioAssay (Tox21)
Inconclusive results are not listed. Active and inactive are the calls of the source. Unless noted, calls come from the whole dose curve.

Assays:
[1] = Nuclear factor erythroid 2-related factor 2/antioxidant responsive element (Nrf2/ARE) small molecule agonists: qHTS cell viability counter screen in human keratinocytes (AID 1919968; active = well fitted curve in the direction sought with a large enough effect in the repeat runs; an effect the other way counts as inactive or inconclusive; note: nearly all actives have a fitted effect of over 55% in size; note: potency is the fitted concentration of half-maximal effect)
Summary of the method: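 Seed 1,500 KeratinoSens cells per well, then incubate 5 h at 37 C/5% CO2. Add compounds in DMSO and incubate 23 h. Add CellTiter-Fluor, wait 1 h and read fluorescence.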

[2] = Nuclear factor erythroid 2-related factor 2/antioxidant responsive element (Nrf2/ARE) small molecule agonists: luciferase reporter gene qHTS assay in human keratinocytes (AID 1919969); note: nearly all actives have a fitted effect of over 35% in size; note: potency is the fitted concentration of half-maximal effect
[3] = molecular target: Gonadotropin-releasing hormone receptor (Homo sapiens) (UniProt P30968); assay: Human gonadotropin-releasing hormone receptor (GnRHR) small molecule agonists, calcium flux assay in GnRHR-HEK293 cells (AID 1920063); note: nearly all actives have a fitted effect of over 35% in size
Summary of the method: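 Cells: HEK293 stably expressing human GnRHR. Steps: overnight (18 h) culture, 1 h calcium dye loading at 37 C, compound addition, kinetic fluorescence read at 480/540 nm. Each compound tested at 15 concentrations in triplicate.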

[4] = molecular target: KiSS-1 receptor (Homo sapiens) (UniProt Q969F8); assay: Human kisspeptin (KISS1R) small molecule agonists, calcium flux assay in KISS1R-HEK293 cells (AID 1920064; active = well fitted curve in the direction sought with a large enough effect in the repeat runs; an effect the other way counts as inactive or inconclusive)
Summary of the method: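 Cells plated and incubated 18 h; dye added, 1 h at 37 C; compounds in DMSO pinned in; signal read at 480/540 nm every second for 3 min. Each compound tested at 15 concentrations in triplicate.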

[5] = G protein-coupled receptor (GPCR) small molecule agonists, calcium flux assay: HEK293 wild type cell line counter screen (AID 1920065)
Summary of the method: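 Counter-screen of the Tox21 10K library for non-specific calcium release: dye-loaded cells received compounds in DMSO and were monitored by kinetic fluorescence (480/540 nm, 3 min). Fifteen concentrations, run in triplicate.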

[6] = p53 small molecule agonists, cell-based qHTS assay with human liver microsomes (AID 1963577);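 note: p53 response element beta-lactamase reporter cells with liver microsomes plus NADPH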
Summary of the method: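 p53RE-bla cells; 5 h settle, 37 C/5% CO2; cpd + HLM 0.5 mg/mL + NADPH 0.5 mg/mL (final); 16 h 37 C; LiveBLAzer 2 h RT dark; fluorescence readout.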

[7] = p53 small molecule agonists, cell-based qHTS assay with rat liver microsomes (AID 1963578)
Summary of the method: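 Rat liver microsome activation: microsomes 0.5 mg/mL, NADPH 0.5 mg/mL final; p53RE-bla cells, 16 h 37 C; LiveBLAzer readout, 2 h RT dark.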

[8] = p53 small molecule agonists, cell-based qHTS assay with human liver microsomes: qHTS cell viability counter screen (AID 1963579); note: nearly all actives have a fitted effect of over 45% in size
Summary of the method: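 Luminescent CellTiter-Glo read-out, 30 min at room temperature, gauged cytotoxicity in p53RE-bla cells exposed 16 h at 37 C to DMSO-dissolved compounds with metabolic activation by human liver microsomes and NADPH, each 0.5 mg/mL final.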

[9] = p53 small molecule agonists, cell-based qHTS assay with rat liver microsomes: qHTS cell viability counter screen (AID 1963580); note: nearly all actives have a fitted effect of over 45% in size
Summary of the method: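 p53RE-bla HCT-116 cells (4,000/well) rested 5 h at 37 C, then given Tox21 compounds in DMSO with rat liver microsomes (0.5 mg/mL final) plus NADPH (0.5 mg/mL final) for 16 h at 37 C. Viability read by CellTiter-Glo luminescence after 30 min at room temperature.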

[10] = p53 small molecule agonists, cell-based qHTS assay: qHTS cell viability counter screen (AID 1963581); note: nearly all actives have a fitted effect of over 45% in size
Summary of the method: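 Cells: HCT-116 with p53 response element-driven beta-lactamase. Treatment: 16 h, 37 C, compounds in DMSO. Read: CellTiter-Glo luminescence after 30 min RT.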

[11] = p53 small molecule agonists, cell-based qHTS assay (AID 1963582; active = well fitted activation curve with a large enough effect in the signal ratio in the repeat runs, not every such curve was filed as active; the % refers to the signal ratio)
Summary of the method: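 Quantitative HTS in p53RE-bla cells: after a 5 h settling period, compounds delivered in DMSO were left on cells for 16 h at 37 C, and reporter induction was measured as fluorescence following 2 h substrate loading.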

[12] = molecular target: 5-hydroxytryptamine receptor 2A (Homo sapiens) (UniProt P28223); assay: 5-hydroxytryptamine receptor 2A (HTR2A) small molecule antagonists, cell-based qHTS assay (AID 1963586); note: nearly all actives have a fitted effect of over 45% in size; note: potency is the fitted concentration of half-maximal effect
Summary of the method: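 Antagonist-mode intracellular calcium assay: DOI (4 nM) added after 5 min compound pre-incubation at room temperature to dye-loaded HTR2A-CHO cells. Fluorescence followed for 3 min, sampled every second.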

[13] = molecular target: 5-hydroxytryptamine receptor 2A (Homo sapiens) (UniProt P28223); assay: 5-hydroxytryptamine receptor 2A (HTR2A) small molecule agonists, cell-based qHTS assay (AID 1963587); note: nearly all actives have a fitted effect of over 30% in size
Summary of the method: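 HTR2A-CHO cells, plated 18 h at 37 C/5% CO2, dye-loaded 1 h at 37 C; compounds in DMSO added by pin tool (agonist mode). Intracellular calcium flux read as kinetic fluorescence on FDSS over 2 min at 1 s intervals.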

[14] = molecular target: Muscarinic acetylcholine receptor M1 (Homo sapiens) (UniProt P11229); assay: Cholinergic receptor muscarinic 1 (CHRM1) small molecule antagonists, cell-based qHTS assay (AID 1963588); note: nearly all actives have a fitted effect of over 40% in size; note: potency is the fitted concentration of half-maximal effect
Summary of the method: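 CHRM1-CHO calcium-flux assay, antagonist mode. Cells were seeded 18 h, dye-loaded 1 h at 37 C and given compound for 5 min at RT, then acetylcholine was added at 50nM. FDSS fluorescence was read 3 min; 15 concentrations, three runs.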

[15] = molecular target: Muscarinic acetylcholine receptor M1 (Homo sapiens) (UniProt P11229); assay: Cholinergic receptor muscarinic 1 (CHRM1) small molecule agonists, cell-based qHTS assay (AID 1963589); note: nearly all actives have a fitted effect of over 35% in size
Summary of the method: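 Agonist-mode qHTS in CHO cells stably carrying human muscarinic M1. Intracellular calcium is tracked by fluorescence every second after compound transfer; each compound runs at 15 concentrations in three independent runs.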

[16] = cAMP Responsive Elements (CRE) small molecule agonists, cell-based qHTS assay (AID 1963590)
Summary of the method: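 Agonist mode qHTS in CRE-bla HEK 293T cells: compounds dosed from DMSO for 3 h at 37 C/5% CO2, followed by LiveBLAzer B/G FRET substrate for 2 h at room temperature.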

[17] = cAMP Responsive Elements (CRE) small molecule antagonists, cell-based qHTS assay (AID 1963591; active = well fitted inhibition curve with a large enough effect in the signal ratio in the repeat runs, not every such curve was filed as active; the % refers to the signal ratio)
Summary of the method: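 Antagonist mode: test compounds are co-incubated with the adenylyl cyclase activator NKH477 (0.25 uM final) on CRE-bla HEK293T cells for 3 h at 37 °C, followed by LiveBLAzer substrate loading.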

[18] = molecular target: D(2) dopamine receptor (Homo sapiens) (UniProt P14416); assay: Dopamine D2 receptor (DRD2) small molecule agonists, cell-based qHTS assay (AID 1963594); note: nearly all actives have a fitted effect of over 35% in size
Summary of the method: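 HEK293 cells stably expressing DRD2 were cultured 24 h at 37 C, then given Ro20-1724 (0.1 mM final) and compounds for 10 min at room temperature. NKH477 (200nM) was then added for 30 min. cAMP was read by HTRF.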

[19] = molecular target: D(2) dopamine receptor (Homo sapiens) (UniProt P14416); assay: Dopamine D2 receptor (DRD2) small molecule antagonists, cell-based qHTS assay (AID 1963595; active = well fitted inhibition curve with a large enough effect in the signal ratio in the repeat runs, with a control signal flat; the % refers to the signal ratio; note: potency is the fitted concentration of half-maximal effect)
Summary of the method: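 In this cell-based antagonist screen, compounds act for 10 min at room temperature before a 30 min challenge with 12 nM quinpirole and 200 nM NKH477. cAMP is quantified by HTRF competition in DRD2-HEK293 cells containing 0.1 mM Ro20-1724.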

[20] = molecular target: Beta-2 adrenergic receptor (Homo sapiens) (UniProt P07550); assay: Adrenergic beta2 receptor (ADRB2) small molecule antagonists, cell-based qHTS assay (AID 1963592); note: series mostly up to about 92 µM; nearly all actives have a fitted effect of over 50% in size
Summary of the method: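 Cells (CHO, stable ADRB2 overexpression) incubated 18-20hr at 37C; compounds added from DMSO; agonist mix (1nM isoproterenol, 100uM IBMX, 25uM Ro-20-1724) added; 0.5hr RT; d2-cAMP and anti-cAMP-cryptate added; 1hr RT; 665/615 nm read.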

Measured: Potency

Gonadotropin-releasing hormone receptor (Homo sapiens), sequence (P30968 whole entry, looked up): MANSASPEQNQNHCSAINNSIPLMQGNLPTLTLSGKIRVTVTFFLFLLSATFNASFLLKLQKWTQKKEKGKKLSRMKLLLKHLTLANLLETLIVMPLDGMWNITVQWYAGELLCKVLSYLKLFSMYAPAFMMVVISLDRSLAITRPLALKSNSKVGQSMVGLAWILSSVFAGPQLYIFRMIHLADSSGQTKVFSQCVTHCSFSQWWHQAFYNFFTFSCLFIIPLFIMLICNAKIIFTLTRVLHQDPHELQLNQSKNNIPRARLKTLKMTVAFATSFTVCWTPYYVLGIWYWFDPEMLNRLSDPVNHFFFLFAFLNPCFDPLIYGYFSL
Beta-2 adrenergic receptor (Homo sapiens), sequence (P07550 whole entry, looked up): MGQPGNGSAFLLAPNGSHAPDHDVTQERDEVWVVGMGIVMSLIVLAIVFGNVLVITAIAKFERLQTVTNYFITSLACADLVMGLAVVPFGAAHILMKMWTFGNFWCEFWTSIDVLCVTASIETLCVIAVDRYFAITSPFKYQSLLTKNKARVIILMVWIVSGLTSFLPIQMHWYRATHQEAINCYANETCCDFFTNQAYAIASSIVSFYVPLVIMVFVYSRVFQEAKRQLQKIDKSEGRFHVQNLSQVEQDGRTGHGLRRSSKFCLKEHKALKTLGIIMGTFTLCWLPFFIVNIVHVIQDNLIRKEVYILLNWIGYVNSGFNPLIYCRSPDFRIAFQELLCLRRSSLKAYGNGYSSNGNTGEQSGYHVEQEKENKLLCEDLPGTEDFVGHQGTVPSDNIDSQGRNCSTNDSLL
Muscarinic acetylcholine receptor M1 (Homo sapiens), sequence (P11229 whole entry, looked up): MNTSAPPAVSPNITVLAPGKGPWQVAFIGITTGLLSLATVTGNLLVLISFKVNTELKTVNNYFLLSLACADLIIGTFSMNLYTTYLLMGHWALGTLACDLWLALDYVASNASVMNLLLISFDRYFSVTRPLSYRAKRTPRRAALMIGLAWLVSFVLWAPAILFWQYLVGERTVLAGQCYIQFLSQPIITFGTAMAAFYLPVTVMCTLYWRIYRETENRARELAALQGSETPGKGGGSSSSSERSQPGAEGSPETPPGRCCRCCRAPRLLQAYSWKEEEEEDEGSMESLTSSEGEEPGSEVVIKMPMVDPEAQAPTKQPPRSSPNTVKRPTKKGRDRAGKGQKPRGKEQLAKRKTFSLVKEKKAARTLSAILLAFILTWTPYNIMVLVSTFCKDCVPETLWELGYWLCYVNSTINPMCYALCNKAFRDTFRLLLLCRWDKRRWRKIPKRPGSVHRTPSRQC
D(2) dopamine receptor (Homo sapiens), sequence (P14416 whole entry, looked up): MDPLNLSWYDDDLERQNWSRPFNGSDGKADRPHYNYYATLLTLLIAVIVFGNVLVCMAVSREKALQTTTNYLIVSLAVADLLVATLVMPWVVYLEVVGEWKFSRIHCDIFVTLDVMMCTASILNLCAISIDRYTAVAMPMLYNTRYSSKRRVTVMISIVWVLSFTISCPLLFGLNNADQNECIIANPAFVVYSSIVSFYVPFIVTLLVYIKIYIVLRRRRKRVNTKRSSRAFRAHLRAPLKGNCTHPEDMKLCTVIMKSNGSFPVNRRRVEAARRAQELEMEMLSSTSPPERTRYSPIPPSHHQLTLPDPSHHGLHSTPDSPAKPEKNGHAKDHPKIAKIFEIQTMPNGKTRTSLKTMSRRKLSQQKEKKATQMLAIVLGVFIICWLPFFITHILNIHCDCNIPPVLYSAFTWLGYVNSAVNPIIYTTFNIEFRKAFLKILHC
KiSS-1 receptor (Homo sapiens), sequence (Q969F8 whole entry, looked up): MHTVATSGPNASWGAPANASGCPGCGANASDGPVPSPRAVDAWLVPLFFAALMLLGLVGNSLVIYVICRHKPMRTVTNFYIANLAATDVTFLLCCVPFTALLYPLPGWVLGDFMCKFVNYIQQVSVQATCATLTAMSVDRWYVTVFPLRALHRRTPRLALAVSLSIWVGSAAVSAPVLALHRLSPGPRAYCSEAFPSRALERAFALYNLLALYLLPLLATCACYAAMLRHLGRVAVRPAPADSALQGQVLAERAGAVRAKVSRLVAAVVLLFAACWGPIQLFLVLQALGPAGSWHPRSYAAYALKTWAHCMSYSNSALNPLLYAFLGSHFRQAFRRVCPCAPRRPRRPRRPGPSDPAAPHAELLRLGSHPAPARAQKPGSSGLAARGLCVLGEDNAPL
5-hydroxytryptamine receptor 2A (Homo sapiens), sequence (P28223 whole entry, looked up): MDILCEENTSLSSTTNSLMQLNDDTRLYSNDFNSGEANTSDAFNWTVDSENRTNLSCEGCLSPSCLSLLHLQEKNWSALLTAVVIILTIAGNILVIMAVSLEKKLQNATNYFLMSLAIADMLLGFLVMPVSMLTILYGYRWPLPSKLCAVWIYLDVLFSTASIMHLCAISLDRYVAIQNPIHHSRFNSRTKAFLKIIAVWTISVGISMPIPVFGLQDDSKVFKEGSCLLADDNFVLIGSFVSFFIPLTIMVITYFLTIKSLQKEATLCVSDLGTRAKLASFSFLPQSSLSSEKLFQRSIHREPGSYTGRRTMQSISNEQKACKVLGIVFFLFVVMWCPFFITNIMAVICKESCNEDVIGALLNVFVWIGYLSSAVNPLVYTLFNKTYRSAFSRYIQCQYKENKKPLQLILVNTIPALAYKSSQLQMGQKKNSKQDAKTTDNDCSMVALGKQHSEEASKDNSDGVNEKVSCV

O=C(Cl)C(Cl)(Cl)Cl
inactive: [1] | [2] | [3] | [4] | [5] | [6] | [7] | [8] | [9] | [10] | [11] | [12] | [13] | [14] | [15] | [16] | [17] | [18] | [19]

CC(C)[C@H](C(=O)OC(C#N)c1cccc(Oc2ccccc2)c1)c1ccc(OC(F)F)cc1 (stereo not given in full)
inactive: [1] | [2] | [3] | [4] | [5] | [6] | [7] | [8] | [9] | [10] | [11] | [12] | [13] | [15] | [17] | [20] | [18] | [19]

CC(Cc1ccccc1)N(C)Cc1ccco1 (stereo not given)
inactive: [1] | [2] | [3] | [4] | [5] | [6] | [7] | [8] | [9] | [10] | [11] | [13] | [14] | [15] | [16] | [17] | [20] | [18] | [19]

C=CCOC(C)=O
inactive: [1] | [2] | [3] | [4] | [5] | [6] | [7] | [8] | [9] | [10] | [11] | [12] | [13] | [14] | [15] | [18] | [19]

C=CCc1ccc(OC(=O)Cc2ccccc2)c(OC)c1
inactive: [1] | [2] | [3] | [4] | [5] | [6] | [7] | [8] | [9] | [10] | [11] | [12] | [13] | [14] | [15] | [16] | [18] | [19]

C[C@]12Cc3nonc3C[C@@H]1CC[C@@H]1[C@@H]2CC[C@@]2(C)[C@H]1CC[C@]2(C)O
inactive: [1] | [2] | [3] | [4] | [5] | [6] | [7] | [8] | [9] | [10] | [11] | [12] | [14] | [15] | [18] | [19]

CCOC(=O)c1ncn2c1CN(C)C(=O)c1c(I)cccc1-2
inactive: [1] | [2] | [3] | [4] | [5] | [6] | [7] | [8] | [9] | [10] | [11] | [12] | [13] | [15] | [16] | [20] | [18] | [19]

ClCc1cccc(Cl)c1
inactive: [1] | [2] | [3] | [4] | [5] | [6] | [7] | [8] | [9] | [10] | [11] | [13] | [14] | [15] | [16] | [17] | [20] | [19]

NC1CCC(CC2CCC(N)CC2)CC1 (stereo not given)
inactive: [2] | [3] | [4] | [5] | [6] | [7] | [8] | [9] | [10] | [11] | [12] | [14] | [15] | [16] | [20] | [18] | [19]
active: [1] 23.9 µM

C=C1C[C@@H]2[C@H](CC[C@]3(C)C(=O)CC[C@@H]23)[C@@]2(C)C=CC(=O)C=C12
inactive: [1] | [3] | [4] | [5] | [6] | [7] | [8] | [9] | [10] | [11] | [12] | [13] | [14] | [15] | [18] | [19]
active: [2] 29.8 µM

CC1(C)[C@H](/C=C2\CCSC2=O)[C@@H]1C(=O)OCc1coc(Cc2ccccc2)c1
active: [2] 61.1 µM | [12] 2.65 µM
inactive: [1] | [3] | [4] | [5] | [6] | [7] | [8] | [9] | [10] | [11] | [13] | [14] | [15] | [20] | [19]

CC1Sc2c(C(=O)O)c(=O)c3cc(F)c(N4CCNCC4)cc3n21 (stereo not given)
inactive: [1] | [2] | [3] | [4] | [5] | [6] | [7] | [8] | [9] | [10] | [11] | [12] | [13] | [14] | [15]

O=c1[nH]c2ccccc2n1C1CCNCC1
inactive: [1] | [2] | [3] | [4] | [5] | [6] | [7] | [8] | [9] | [10] | [11] | [12] | [13] | [15] | [16] | [18] | [19]

O=C(CCCN1CCC(n2c(=O)[nH]c3ccccc32)CC1)c1ccc(F)cc1
inactive: [1] | [2] | [3] | [4] | [5] | [6] | [7] | [8] | [9] | [10] | [11] | [15] | [16] | [18]
active: [12] 1.83 µM | [14] 2.05 µM | [19] 0.0422 µM

COc1ccc2c(c1OC)CN1CCc3cc4c(cc3C1C2)OCO4 (stereo not given)
inactive: [1] | [2] | [3] | [4] | [5] | [6] | [7] | [8] | [9] | [10] | [11] | [12] | [13] | [14] | [17] | [19]
